Inconclusive results are not listed. Activity calls are given as the source filed them. The calls were made as follows: active = hit-call score of the fitted dose curve at least 0.9, where 1 is the maximum; inconclusive = response in the unintended direction; inactive = score below 0.9.

The source of these data is PubChem BioAssay (EPA / NIEHS).

Read-out in the assay: HMG-CoA synthase (HMGCS2), HMGCS2 (gene 3158)
The experiment in a line: CLD_HMGCS2_6hr: CellzDirect (CLD) Gene Expression Assay for HMG-CoA synthase (HMGCS2) at 6 hours (AID 2283682).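 Also: actives raise HMGCS2 transcript above the 0.2% DMSO vehicle baseline.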 As for the experimental part: CLD_6hr is a cell-based, multiplexed-readout assay that uses hepatocyte, a human liver primary cell, with measurements taken at 6 hours after chemical dosing in a 96-well plate.CLD_HMGCS2_6hr is one of 16 assay component(s) measured or calculated from the CLD_6hr assay. It is designed to make measurements of mRNA induction, a form of inducible reporter, as detected with chemiluminescence signals by Quantitative Nuclease Protection Assay (qNPA) technology.Data from the assay component CLD_HMGCS2_6hr was analyzed at the endpoint, CLD_HMGCS2_6hr, in the positive analysis fitting direction relative to DMSO as the negative control and baseline of activity. Using a type of inducible reporter, gain-of-signal activity can be used to understand changes in the reporter gene as they relate to the gene HMGCS2. Furthermore, this assay endpoint can be referred to as a primary readout. To generalize the intended target to other relatable targets, this assay endpoint is annotated to the lyase intended target family, where subfamily is HMG-CoA synthase.
Human hepatocyte cultures were treated daily for two consecutive days with fresh dosing solutions containing appropriate concentrations of the 320 ToxCast chemicals (chemical identities were blinded to CellzDirect and other ToxCast collaborators), vehicle control (0.2% DMSO), and positive control inducers as summarized in Table 1. Due to the large number of treatment groups and chemicals examined, the ToxCast chemicals were divided into two groups (spanning two independent cultures of hepatocytes from separate donor preparations (Hu778: ToxCast plates 1 and 2; Hu776: ToxCast plates 3 and 4). Each preparation of human hepatocyte cultures was treated with respective vehicle control, medium only control, set of six positive controls/reference chemicals for the five hepatic receptor pathways, and a subset of eight of the ToxCast chemicals (indoxacarb, pyrithiobac-sodium, norflurazon, cyhalofop-butyl, methomyl, thiram, acetochlor, and propiconazole). These replicate data, coupled with internal replicates designed within the blinded ToxCast chemical library, provided additional data to evaluate interindividual differences between hepatocyte preparations and their potential impact on chemical profiles.Cell morphology and integrity were evaluated using phase-contrast microscopy as an indicator of hepatocyte cell health (Tyson & Green, 1987). Cultures for each treatment group (i.e., media, vehicle [0.2% DMSO], positive control inducers [multiple concentrations], and the ToxCast chemicals [multiple concentrations]) were observed and cell morphology was assessed relative to vehicle control cultures at each harvest time point (0, 6, 24, or 48 h). […] Images were evaluated at the conclusion of the study to assess changes in cell integrity and account for the effects of chemical exposure on uncharacteristic changes in concentration-dependent gene expression profiles. The results from these determinations of apparent cytotoxicity were annotated (yes/no) alongside the corresponding qNPA data for reference.At the conclusion of each treatment period, hepatocyte cultures (96-well) were washed with 1 volume of HBSS, lysed by addition of 25 ul ArrayPlate lysis buffer (HTG, Tucson, AZ), and 70 ul/well of Denaturation Oil, denatured by incubation at 95C for 10 min, and frozen at approximately -70C until analysis by nuclease protection assay (qNPA) (Roberts et al., 2007). For qNPA analysis, cell lysates were thawed at 50C for approximately 30 min, qNPA probes were added, and samples were incubated at 95C for 10 min to begin the detection process by denaturing the target RNA, dissociating the duplexes and secondary structure hybridization. At the conclusion of the hybridization period, S1 nuclease reagent was added to each sample to digest all nonprotected nucleotides at 50C for 60-90 min. […]
On to `CCCN(CCC)c1c([N+](=O)[O-])cc(S(N)(=O)=O)cc1[N+](=O)[O-]`, for which the compound was called inactive.

As for `COC(=O)C=C(C)OP(=O)(OC)OC`, the compound was classed as inactive.

As for `CCCCOC(=O)c1ccccc1C(=O)OCCCC`, the result was inactive.

Take `O=C(O)c1nc(Cl)ccc1Cl`: the concentration at half-maximal activity (AC50) was 1.89 µM (active).

For `CCCCC(CC)COC(=O)c1ccccc1C(=O)OCC(CC)CCCC` (stereo not drawn), the call was inactive.

Turning to `C#CCOS(=O)OC1CCCCC1Oc1ccc(C(C)(C)C)cc1` (stereo not drawn), the compound was called inactive.

Consider `COC(=O)C(C)Oc1ccc(Oc2ccc(Cl)cc2Cl)cc1` (stereo not drawn), for which the result was inactive.

In the case of `O=C(Nc1ccccc1)Nc1ccnc(Cl)c1`, the compound was classed as inactive.

On to `COc1nc(C)nc(NC(=O)NS(=O)(=O)c2ccccc2CCC(F)(F)F)n1`, for which the compound was called inactive.

For the compound `CCCC1COC(Cn2cncn2)(c2ccc(Cl)cc2Cl)O1` (stereo not drawn), the call was inactive.

As for `CCOc1cc(Oc2ccc(C(F)(F)F)cc2Cl)ccc1[N+](=O)[O-]`, the compound was classed as inactive.

For the compound `CCc1nn(C)c(C(=O)NCc2ccc(C(C)(C)C)cc2)c1Cl`, the compound was called inactive.

For the compound `CC1COC(Cn2cncn2)(c2ccc(Oc3ccc(Cl)cc3)cc2Cl)O1` (stereo not drawn), the compound was classed as inactive.

For `COC(=O)N(OC)c1ccccc1COc1ccn(-c2ccc(Cl)cc2)n1`, the outcome was inactive.

With `COP(N)(=O)SC` (stereo not drawn), the outcome was inactive.

Consider `COC(=O)c1ccccc1C(=O)OC`, for which the compound was classed as inactive.

Turning to `CCOP(=S)(OCC)SCn1c(=O)oc2cc(Cl)ccc21`, the outcome was inactive.

On to `N#Cc1nn(-c2c(Cl)cc(C(F)(F)F)cc2Cl)c(N)c1S(=O)C(F)(F)F` (stereo not drawn), for which the compound was classed as inactive.

As to `Cc1ccc(-c2c(Cl)nc(C#N)n2S(=O)(=O)N(C)C)cc1`, the compound was classed as inactive.

In the case of `CNC(=S)S`, the outcome was inactive.

Regarding `CCON=C(CC)C1=C(O)CC(c2c(C)cc(C)cc2C)CC1=O` (stereo not drawn), the outcome was inactive.

Consider `COc1cnc(OC)n2nc(NS(=O)(=O)c3c(OCC(F)F)cccc3C(F)(F)F)nc12`, for which the outcome was inactive.

On to `C=CCC1=C(C)[C@@H](OC(=O)[C@@H]2[C@@H](C=C(C)C)C2(C)C)CC1=O`, for which the compound was called inactive.

For the compound `CC(C)C1(C)N=C(c2nc3ccccc3cc2C(=O)O)NC1=O` (stereo not drawn), the call was inactive.

Take `CCNc1nc(Cl)nc(NC(C)C)n1`: the compound was classed as inactive.

For the compound `O=C(O)COc1nc(Cl)c(Cl)cc1Cl`, the call was inactive.

As for `CCOC(=O)CC(SP(=S)(OC)OC)C(=O)OCC` (stereo not drawn), the call was inactive.

Take `N#CC(CCc1ccc(Cl)cc1)(Cn1cncn1)c1ccccc1` (stereo not drawn): the call was inactive.

With `C=CCC1=C(C)C(OC(=O)C2C(C=C(C)C)C2(C)C)CC1=O` (stereo not drawn), the outcome was inactive.

Turning to `CN(C)C(=S)SSC(=S)N(C)C`, the result was inactive.

`N#Cc1cc(Br)c(O)c(Br)c1`: the compound was classed as inactive.

On to `CC(C)(C)c1ccc(CSc2cnn(C(C)(C)C)c(=O)c2Cl)cc1`, for which the call was inactive.

Regarding `COc1nc(C)nc(NC(=O)NS(=O)(=O)c2ccccc2Cl)n1`, the outcome was inactive.
